These results are taken from PubChem BioAssay (NCI).

Molecules are shown by their SMILES. Several values for one entry are separate records, joined by “and”; a condition that tells them apart may be missing. Equal entries are not always repeated. About 83,000 compounds went through this panel and 20% of them were active in at least one assay; those are over-represented in the sample as a whole.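 Treatment: one concentration, 48 hours, 96-well format. Scoring: percent growth, with anything below 10 considered active.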 Activity calls are given as the source filed them.

The test has as its system HL-60(TB) leukemia. Kind of test: NCI-60 one-dose screen, 48 h (100 = growth as untreated, 0 = no growth, -100 = all killed). The following applies: 10 µM unless noted.
As for `C(#CCN1CCOCC1)CCCN1CCOCC1`, the growth was 93% (inactive) and 127% (inactive).
For `CCc1[nH]nc(-c2ccc(OC)cc2)c1-c1ccccc1OCCN(CC)CC` the value was 92.8% (inactive).
Take `O=c1c2cc(F)ccc2oc2c(NCCNCCO)nc3ccccc3c12`: the growth was 70.5% (inactive).
`CN(C)CCn1c(=O)c2c3cc4c(cc3n(CCN(C)C)c2c2ccc(Cl)cc21)OCO4`: the growth is 19.5% (inactive).
On to `O=C(Cc1ccccn1)C(F)(F)C(F)(F)C(F)(F)F`, for which the growth was 105% (inactive).
Next, `O=P(O)(O)OCC(O)CO` (stereo not given): 97.7% (inactive); `CS(=O)(=O)C1=CN(CCO)C(=O)N2CCCN=C12`: 109% (inactive).
As to `Nc1c(C(=O)Nc2ccc(Cl)cc2)cc(-c2nc3ccccc3s2)c(=O)n1NS(=O)(=O)c1ccc(Cl)cc1`, the growth was 100% (inactive).
For `O=C(/C=C/c1ccco1)Nc1ncc(Cc2cccc(C(F)(F)F)c2)s1`, the growth was -53.6% (active).
Turning to `CCOC(=O)CSc1ncnc2c1c(-c1ccccc1)c(-c1ccccc1)n2-c1ccc(C)cc1`, the growth was 55.9% (inactive).
Turning to `C#Cc1c2c(c(OC)c3c1OCO3)[C@H]([C@H]1OC(=O)c3c1ccc(OC)c3OC)N(C)CC2`, the growth is 72.5% (inactive).
As to `O=C1C(=O)c2ccccc2C(O)=C1CCCc1ccc(C2CCCC2)cc1`, the growth was 20.6% (inactive).
Turning to `CCOC(=O)c1cc(/C(=N\O)c2cc(OC)c(OC)c(OC)c2)n2c(C)cccc12`, the growth is 3.22% (active).
For `O=C1Nc2cc(-c3ccncc3)ccc2/C1=C/c1ccc[nH]1`, the growth is 99.9% (inactive).
As to `N/C(=N\c1nc2ccccc2s1)NC(=O)Nc1ccccc1Cl`, the growth is -27.3% (active).
For the compound `CN1C(=O)N(C)C2C1NN=c1s/c(=C\c3c[nH]c4ccccc34)c(=O)n12` (stereo not given), the growth was -34.1% (active).
In the case of `CCOc1ccc(/C=N\N2CCCCCC2)cc1OCC`, the growth was 92.7% (inactive).
For `CC(CCc1ccc(Cl)c(Cl)c1)NCc1ccc(C(C)(C)C)cc1` (stereo not given), the growth was 46.2% (inactive).
As for `O=C(O)CN(CCN(CC(=O)O)CC(=O)O)CCN(CC(=O)O)CC(=O)O`, the growth is -51.1% (active) and 109% (inactive) and 94.7% (inactive).
`CC1(CO)CCCC12OCCO2` (stereo not given): the growth was 105% (inactive).
`CCN(CC)CCNCC(=O)Oc1ccc(/C=C/C(=O)CC(=O)/C=C/c2ccc(OC(=O)CNCCN(CC)CC)c(OC)c2)cc1OC`: the growth is -22.6% (active).
As to `N#CCNC(=O)c1ccc(-c2ccnc(Nc3ccc(N4CCOCC4)cc3)n2)cc1`, the growth was -25.3% (active).
For the compound `Cc1ccc(/C=N/NC(N)=S)s1`, the growth was 101% (inactive).
For `COC(=O)/C=C/c1cc(OC)c2c(c1)[C@@H](C(=O)OC)[C@H](c1ccc(OC)c(OC)c1)O2`, the growth was -13.3% (active).
On to `c1ncc2[nH]cnc2n1`, for which the growth was 54.2% (inactive).
For `O=C1c2ccccc2C(=O)c2c(NCCNCCO)ccc(NCCNCCO)c21` the value was 64.9% (inactive) and 11.4% (inactive) and 2.46% (active); for `COc1ccc2c(NCCCCCCCCNc3c4ccccc4nc4cc(OC)ccc34)c3ccccc3nc2c1`, -92.3% (active); for `Clc1ccc(N/N=C/c2ccccn2)nc1`, -15.4% (active).
As for `O=c1ssc(Cl)c1-c1ccccc1`, the growth is 48% (inactive).
`O=C(c1ccc(-c2nc(CSc3nc4ccccc4s3)no2)cc1)N1CCSCC1`: the growth is 27% (inactive).
As for `O=c1[nH]c2ccccc2n1C1CCN(CCOc2ccccc2)CC1`, the growth was 50% (inactive).
Regarding `O=C(Nc1cccc(-n2ccc3c(NC(=O)c4ccccc4)nccc32)c1)c1cccc(C(F)(F)F)c1`, the growth is 0.531% (active).
For the compound `COc1ccc(CC(=O)Nc2nn3c(-c4cc(C(F)(F)F)cc(C(F)(F)F)c4)nnc3s2)cc1`, the growth is 52% (inactive).
For `COC(=O)/C(=C\c1c(-c2ccccc2)[nH]c2ccccc12)S(C)(=O)=O`, the growth is 1.54% (active).
For the compound `c1ccc(-c2ccc3ccccc3c2)cc1`, the growth is 109% (inactive).
Turning to `CCCOCC(O)CNCCN` (stereo not given), the growth was 99.8% (inactive).
On to `COc1cc(Nc2nc(N[C@H]3CCCC[C@@H]3N)nc3cc[nH]c(=O)c23)cc(OC)c1`, for which the growth was 16.2% (inactive).
`CC(C)(C)c1ccc(S(=O)(=O)N[C@H]2CC[C@H]3[C@@H]4CCc5cc(OS(=O)(=O)O)ccc5[C@H]4CC[C@]23C)cc1`: the growth was 19.6% (inactive).
Next, `Cc1ccc(S(=O)(=O)Nc2cccc(Cn3c(=O)[nH]c4ccc(Oc5ncccn5)cc4c3=O)c2)cc1`: 65.3% (inactive); `CCOC(=O)C1=C(N)Oc2c(sc3c(F)cccc23)C1c1ccc(O)cc1` (stereo not given): 18.4% (inactive).
